Compound activity as filed in PubChem BioAssay.
nsP2pro inh: inhibitors of chikungunya virus nsP2 protease; Q8JUX6; FRET peptide cleavage, nsP2pro, fluorescence 1 h; Potency, µM (series often up to 24.9 µM), actives largely listed as inhibitors; 31,000 tested, 1.1% active; AID 1964107; also: nearly all actives have a fitted effect of over 60% in size
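Enzyme 150 nM, substrate 2.5 uM (both final); Tris-HCl 10 mM pH 8.0 + 0.01% Tween 20; cpd up to 25 uM, 7 pts; 15 min preinc., 1 h RT; fluorescence ex 525/em 598.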
CHIKV nsP2 cell: cell-based CHIKV nsP2 protease inhibition, secondary. shares compounds with nsP2pro inh. cell-based CHIKV nsP2 protease reporter assay. Potency, µM (top dose mostly 51.1 µM), usual class: inhibitors. 450 tested, 10% active; also: nearly all actives have a fitted effect of over 70% in size
CHIKV NSP2 FL: selectivity test for CHIKV nsP2 protease inhibitors: full-length NSP2; shares compounds with nsP2pro inh; Full-length CHIKV NSP2 protease enzymatic counterscreen; Potency, µM (doses to about 50.7 µM), most hits filed as inhibitors; 410 tested, 39% active; AID 1964101; also: nearly all actives have a fitted effect of over 65% in size
Furin counter: human furin inhibition, counterscreen for nsP2pro inhibitors; shares compounds with nsP2pro inh; Recombinant human furin enzymatic counterscreen, fluorogenic substrate; Potency, µM (titrated, usually from 50.6 µM), usual class: inhibitors; 410 tested, 6% active; AID 1964102
nsP2 NS23 pep: selectivity test for CHIKV nsP2 protease inhibitors: endogenous NS2/3 peptide; shares compounds with nsP2pro inh; Purified CHIKV nsP2 protease, endogenous NS2/3 peptide cleavage; 410 tested, 34% active; Potency, µM (highest dose often 51 µM), actives largely listed as inhibitors; also: nearly all actives have a fitted effect of over 55% in size
Papain cs: selectivity counter-screen for CHIKV nsP2 protease inhibitors: papain | shares compounds with nsP2pro inh | 410 tested, 5% active | AID 1964104 | purified papain protease activity, enzymatic inhibition | Potency, µM (series often up to 51 µM), actives largely listed as inhibitors
nsP2pro confirm: CHIKV nsP2 protease inhibition, confirmatory qHTS | Potency, µM (doses to about 25.5 µM), actives largely listed as inhibitors | AID 1964105 | shares compounds with nsP2pro inh | 410 tested, 43% active | CHIKV nsP2 protease enzymatic activity, qHTS; also: nearly all actives have a fitted effect of over 75% in size
HCV NS3 counter: selectivity counter-screen for CHIKV nsP2 protease inhibitors: HCV NS3/4A. shares compounds with nsP2pro inh. HCV NS3/4A protease biochemical counterscreen. Potency, µM (titrated, usually from 50.9 µM), actives largely listed as inhibitors. 410 tested, 20% active; also: nearly all actives have a fitted effect of over 55% in size
Of the large screens only hits and unclear results are named; the others gave an inactive call (follow-up assays come after a bar, where shown). The sample as a whole holds a higher share of hits than the screen did. Calls follow the shape of the full dose curve.

O=C(O)c1ccc(-c2ccc3ncnc(NCc4cccs4)c3c2)o1	none
C=C[C@@]12COC(=O)C(=C)C1[C@@H](O)[C@H](C(=C)C(=O)OC)[C@@H](OC(=O)C(=C)CO)C2 (some centres not stated)	none
O=[N+]([O-])c1cc(S(=O)(=O)Nc2ccc(O)c3ccccc23)ccc1Cl	nsP2pro inh 5µM | CHIKV nsP2 cell inconclusive | CHIKV NSP2 FL 16µM | Furin counter inactive | nsP2 NS23 pep 12µM | Papain cs inconclusive | nsP2pro confirm 5.7µM | HCV NS3 counter inactive
COc1ccc(C(=O)N2CCOC3(CCN(C(=O)CCN)CC3)C2)cc1	none
CC(=O)c1ccc(N2CCN(C(=O)c3ccc4c(c3)CCC(=O)N4)CC2)cc1	none
C[N+]1(CC2CC2)CC[C@]23c4c5ccc(O)c4O[C@H]2C(=O)CC[C@@]3(O)[C@H]1C5 (some centres not stated)	none
FC(F)(F)c1ccccc1-c1nc(NCc2ccc(-c3cccnc3)cc2)c2[nH]cnc2n1	none
CCOc1ccc(NC(=O)NCC2CCCN2c2ccc(OC)cc2)cc1 (configuration not stated)	none
COCCCNC(=O)c1ccc2nnc(Cc3ccc(Cl)cc3)n2c1	none
CC1=CC2=C(C)C(=O)[C@](C)(O)[C@H](O)C2=CO1	nsP2pro inh inconclusive | CHIKV nsP2 cell inactive | CHIKV NSP2 FL inactive | Furin counter inactive | nsP2 NS23 pep inactive | Papain cs inactive | nsP2pro confirm inactive | HCV NS3 counter inactive
Cc1nn(CCC#N)c(C)c1[C@@H]1C=C[C@@H](NCc2ccc(C(C)C)cc2)C1	nsP2pro inh inconclusive | CHIKV nsP2 cell inactive | CHIKV NSP2 FL 5.95µM | Furin counter inactive | nsP2 NS23 pep 16.8µM | Papain cs inactive | nsP2pro confirm 11.6µM | HCV NS3 counter 4.21µM
CC1CC2C3CCC4=CC(=O)C=CC4(C)C3(F)C(O)CC2(C)C1(O)C(=O)COC(=O)c1cccc(S(=O)(=O)O)c1 (configuration not stated)	none
CC#C[C@@H](CC(=O)O)c1ccc(OCc2cccc(-c3ccc(C(F)(F)F)cc3)c2)cc1	none
CCCNC(=O)N[C@@H]1CCC[C@@H](C(=O)NCCOC)CC(=O)N(C)C1	nsP2pro inh 4µM | CHIKV nsP2 cell inactive | CHIKV NSP2 FL 15µM | Furin counter inconclusive | nsP2 NS23 pep 24µM | Papain cs inactive | nsP2pro confirm 4.1µM | HCV NS3 counter inconclusive
Cc1cccc(C(=O)Nc2ccc(N3CC=C(c4ccccc4C)CC3)c(C(=O)O)c2)c1	nsP2pro inh 9.5µM | CHIKV nsP2 cell inactive | CHIKV NSP2 FL 2.1µM | Furin counter inconclusive | nsP2 NS23 pep 7.3µM | Papain cs inactive | nsP2pro confirm 5µM | HCV NS3 counter 1.6µM
CC(O)C(CO)NC(=O)C1CSSCC(NC(=O)C(N)Cc2ccccc2)C(=O)NC(Cc2ccccc2)C(=O)NC(Cc2c[nH]c3ccccc23)C(=O)NC(CCCCN)C(=O)NC(C(C)O)C(=O)N1 (configuration not stated)	none
CCC(CC)c1cc([C@H]2CN3CC[C@H]2C[C@@H]3CNC2CCN(C)CC2)nc(-c2ccncc2)n1	none
Nc1nc(NCc2ccc(-c3ccnc(C(F)(F)F)c3)cc2)c2ccccc2n1	none
CC(C)c1nn2c(=O)cc(COC(=O)c3ccco3)nc2s1	nsP2pro inh 13µM
O=C(NC1CCCN(CCn2nc3n(c2=O)CCCC3)C1)c1ccccc1Cl (configuration not stated)	none
COc1ccnc(NC(=S)N2CCN(c3ccc(Cl)c(Cl)c3)CC2)c1	none
CC(C)C[C@H](N)c1nnc(SCc2ccc(Cl)cc2Cl)o1	nsP2pro inh inconclusive | CHIKV nsP2 cell inactive
Cc1ccc(OCCn2c(CCNC(=O)/C=C/c3ccccc3)nc3ccccc32)cc1	none
Cc1cccc(-c2cc(-c3ccccc3)nc(SCC(=O)Nc3ccccc3)c2C#N)c1	none
C[C@H](N)C(=O)Nc1cccc(-c2nn3c(=O)cc(N4CCNCC4)nc3s2)c1	none
CC1CCN(c2ccc(NC(=O)c3cccc(Cl)c3)cc2C(=O)O)CC1	nsP2pro inh 4.5µM | CHIKV nsP2 cell inconclusive | CHIKV NSP2 FL inactive | Furin counter inconclusive | nsP2 NS23 pep 0.46µM | Papain cs inactive | nsP2pro confirm 7.1µM | HCV NS3 counter 3.3µM
C=CC(C)(O)CC/C=C(/C)COC(=O)C(C)C1CCC(C)(C=C)O1 (configuration not stated)	none
